# Experimental data taken from the supplement of paper PMC11417369.
# ± gives the standard deviation of the averaged measurements. The full ranking holds about 25,000 sequences; the median of “ln(normalized median fluorescence intensity)” is about 7.9, and the highest 2% start at about 11. What follows is part of a selection rich in the highest values, with near analogues and random picks from the rest.
# Test system: PfAP2-I AP2 domain 3 (GST-tagged)
# Experiment: gcPBM binding intensity (ln(normalized median fluorescence intensity)); higher = stronger DNA binding
# Summary of the method: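 Binding intensity values are the highest Masliner-normalised natural-log median intensity among replicate spots of either probe orientation. The binding step lasted 1 h in 1× PBS with 1% milk, 0.2 mg/ml BSA, 0.5% salmon testes DNA and 0.03% Triton X-100, using GST-tagged P. falciparum DNA-binding domains expressed in E. coli on an Agilent 4 × 180k array of primer-extended double-stranded 36-bp intergenic genomic probes plus negative controls. Alexa488 anti-GST antibody and a 488 nm scan detected bound protein.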
row,Sequence,gcPBM binding intensity (ln)
1,GTAATTAAAATATATACACACAAAGGCTATTAAATA [CACACA_site1011],7.68 ± 0.52
2,ATATATTTATTTTGTGCACACAACGCAAACCTTTTA [CACACA_site3508],10.98 ± 0.092
3,TCGTAAACTTTATGCACACACATATACATATTTCAT [CACACA_site739],10.2 ± 0.53
4,TATATATATATATAGGTGCAATATTGAAAAAATATC [GTGCAC_site9535],11.3 ± 0.47
5,GAAAAATTAAAAATAACACACACATATATATATTTA [CACACA_site8896],7.56 ± 0.4
6,TATACATATGTATGCACACATACATACACATAGAAT [CACACA_site3480],8.8 ± 0.13
7,AGATATTATAATTAATGTACAAAAAGAAAAAATAGA [XGTACX_site8964],7.86 ± 0.64
8,TATAAATAGATATATACACACTTGTGCAGAATATTA [CACACA_site7112],9.37 ± 0.099
9,CATATGTTATATGTAGTGCATTACTATAGGATTTAT [GTGCAC_site9860],11.4 ± 0.64
10,TTAACAAATAAATGCACACATATATATAAATAATAT [CACACA_site28],9.52 ± 0.35
11,GGTCTTCTTAATATACTGCACTGTATACGTATATAA,11 ± 0.61
12,TGTGTGTGTTCATGGGTGCTTTAATACTATTATAGG [GTGCAC_site9465],11 ± 0.61
13,TTTGTGGTTACATGTGCACACACTTATTTCGTTCTT [CACACA_site1435],9.38 ± 0.4
14,CAACAACAAATGAGAAGTACATAAATATTAACAATA [XGTACX_site4625],7.68 ± 0.4
15,AGATATAATAAATATACACACATATATATATATATA [CACACA_site962],9.2 ± 0.76
16,GTATATCATTTTGGGGTGCTTAAAAATAATGAATAC,10.4 ± 0.46
17,TAAAATAATTTATGCATACACACATATATATATATA [CACACA_site4021],9.49 ± 0.26
18,CAGCTCTTAAAAATTACACACATATACACATATATA [CACACA_site9073],7.5 ± 0.54
19,ATATAATAAGGTTAAGCACACATATTACATATATAA [CACACA_site9110],8.35 ± 0.23
20,TATACTTTATATATTTTGTATATATATTTTTTTTAT [TGCATGCA_negctrl_site530],7.5 ± 0.28
21,AAGATAAAATTATGCACACATACGAATAATTTTAAA [CACACA_site1705],9.79 ± 0.39
22,ATATCGGGTGCATTAACACACATTTATTTGAATAAA [CACACA_site2350],11.7 ± 0.79
23,ATATATATATAGTGCACACTTAAGAATATAAAGAGG [CACACA_site1151],11.5 ± 0.3

row,Sequence,gcPBM binding intensity (ln)
1,TTAAAAAAATATAATACACACCAAAAATATGCACAT [CACACA_site5209],9.6 ± 0.43
2,TTTTTTTTTTTTTTTGCACACTATATTTAATATAAG [CACACA_site2444],9.42 ± 0.21
3,TAAAATAAAAATATAGTGCACAGATTTTGATATTTT [GTGCAC_site9696],11.2 ± 0.23
4,CCATATCTTTTTTGCACACACTACAATAAAACAAAA [CACACA_site4995],9.95 ± 0.2
5,TTATTTTATTTTTGTGCACACTGATAAATTGAAAAG [CACACA_site2949],10.8 ± 0.22
6,AAGTATTATTTTTATGCATGTGAAGTGCAAAATAAA [TGCATGCA_site198],11 ± 0.43
7,ATACTAACATTTTTTTGTACATATAACTATAAAATA [XGTACX_site1033],8.09 ± 0.47
8,TATAATAATAATTATACATGCATGAATATTTATATG [TGCATGCA_site811],7.67 ± 0.21
9,ATGTGAAAATAAGACACACTCAAAAGGTTTATATTA [CACACA_site4595],7.67 ± 0.43
10,TTTAATTTTCGGTGTGCACACAACTATGAGTTTTTA [CACACA_site3034],9.565 ± 0.035
11,ATACTATTTAAATGGGTGCTAAAAATAACAAAAATT,9.65 ± 0.085
12,AATAATAATATATGTAGTACACATTTCCATTATGTT [XGTACX_site3708],7.75 ± 0.27
13,TTTTTTTTTAATATTTGTACACAACATGAAACATTT [XGTACX_site473],8.16 ± 0.53
14,TATATATATATATATGTGCACTGAAAGAATTATACA [GTGCAC_site9586],10.7 ± 0.13
15,CATAATATTAAATCAGTGCAAATATACAGAATAAAT [GTGCAC_site9786],10.1 ± 0.17
16,TTTTTTGAATTTAAAAGTACAGGCTTTTACCAAATA [XGTACX_site1356],7.7 ± 0.45
17,ATATTACAAATATAATGTACAAAATATAAATATGCA [XGTACX_site8106],7.62 ± 0.3
18,TGTCATGATACATACACACACATACACATACACATA [CACACA_site2135],8.05 ± 0.42
19,TTTTTAATTCAAAAAATAATATATTATATTTCAAAT [CACACA_negctrl_site737],7.38 ± 0.48
20,CGTATATCACCAACTAGTACATATAAATAAATAAAT [XGTACX_site8837],7.92 ± 0.5
21,ATAATAATATTATTTTGTACATATGTGCTTATTTAT [XGTACX_site5540],8.375 ± 0.035
22,AATCTAATATAATGCACACATAAAAAAAAAATCAAA [CACACA_site2714],10.7 ± 0.74
23,TATTTCTGATTATTTTGTACACATTATATATAATGC [XGTACX_site6990],8.04 ± 0.29

row,Sequence,gcPBM binding intensity (ln)
1,ATAAATAAAAATACATGAACAGGTCAGGTTATTTTT [CACACA_negctrl_site1007],7.29 ± 0.61
2,TACTATTATAAATATGTGCACTTCAATAATATACTA,10.4 ± 0.11
3,TCCATATGCAAACTGGTGCACAAGTAGCTTTTATAT,11.15 ± 0.028
4,ATATGTAGAAGTAATGCACACATATGTATATATATA [CACACA_site8796],10.8 ± 0.48
5,GATAAAATGAGACCAGTGCATTATTAGTTGTACACC,11.3 ± 0.53
6,AAATAAATACATAATACATGCATATTTAATATATAG [TGCATGCA_site135],7.93 ± 0.25
7,AGGAAAATTTTATTTGCACACATTATTACGTCTAAA [CACACA_site2337],9.9 ± 0.4
8,AAAAAAAAAAAAAATATACACACTAATATATTTTTT [CACACA_site815],7.98 ± 0.54
9,ACAAGTTTTTTTTTATCACACACAAAAAAAAAAATA [CACACA_site8377],7.9 ± 0.44
10,TTAAAAGTAAGCAAAGTGCATATAACAAAAGTAAAG,10.01 ± 0.092
11,TGTGTATATCGATAAAGTACATTTGAAAAGTGACTT [XGTACX_site6957],7.62 ± 0.51
12,ATAGAAGGCAACTTGGTGCACAAAAAAAAAAATAAT,11.6 ± 0.25
13,TAAATTTTTTTTTTTTGTACACAAAAATATAATATT [XGTACX_site8151],7.61 ± 0.31
14,ATATATATAACAAAAGTGCATTAAGGGGATGCTATA,11.5 ± 0.26
15,TATTAATATATAGTAGTGCAATAAAGATATACTGAA,10.9 ± 0.58
16,TACTTTTTTTTTTTTTTTTTTTTTTTTTCCCTTTTT [CACACA_negctrl_site761],7.47 ± 0.53
17,TTTTTACTATAAGGGGAAAAAAAAAAAAATAATATA [XGTACX_negctrl_site279],7.78 ± 0.28
18,TCTTATATTATATTGTGTATTAAAATTTAACTTCAA [TGCATGCA_negctrl_site565],7.83 ± 0.58
19,TGCACAAAATTATGCACACACCTAAAATTAATTTTT [CACACA_site5596],9.98 ± 0.32
20,TTATTATTATTACTAGTGCATTAATTATATATGTAA,11.6 ± 0.49
21,CACTAAATAAGGAAAGTGCATAAAATAAAGGTTATA [GTGCAC_site9793],10.4 ± 0.26
22,AATATGAAATATATTACACACATTTATATGTTGAAA [CACACA_site1427],7.59 ± 0.39
23,TGCAATTTAATATGAGTGCATATATTGAGAAAATAC,10.04 ± 0.035

row,Sequence,gcPBM binding intensity (ln)
1,TTATTAAATATAAATATGTATCTTTTATGTTATATT [CACACA_negctrl_site306],7.29 ± 0.44
2,TTTATATAAATTTAAGTGCAAAATGAACAAGTGAAA,10.1 ± 0.15
3,GAAAAAAAAATATCTTGTACTTACATAACTATTGGT [XGTACX_site5326],7.61 ± 0.5
4,TCTTTCCTTATTAAAACACACAAATACATTATTTAA [CACACA_site2147],7.84 ± 0.46
5,TAAGTTATATGTATATGTACTTATATATATATATAT [XGTACX_site5402],9.16 ± 0.76
6,ACTTAATTTTTTTATTGTACATGTAAATGAGGGAAA [XGTACX_site6305],8.25 ± 0.26
7,TTGTTGTGTATTATCGTGCACATAATATAAAAGATT,11.11 ± 0.078
8,TTGCCCCAGGAGTTCACACACATAATAGATTGTCAC [CACACA_site726],7.79 ± 0.61
9,AACAAAATAAAAAGTAATCTTATTTATTAAAATTTT [CACACA_negctrl_site419],7.25 ± 0.43
10,GTATTATATATATAGGTGCATATATATATATAAATA [GTGCAC_site9787],10.6 ± 0.33
11,GTAATTTTTTTCTATACACACATATCTATAATATAT [CACACA_site7284],8.09 ± 0.6
12,AATATTATTATTATTACACACACAATTATATTTACC [CACACA_site8061],7.93 ± 0.38
13,AAGAAAAGCATAGATGCACACATATATATATATATA [CACACA_site8675],9.485 ± 0.078
14,TATTTTAAAGAGAAAACATGCATTATATAGAACATT [TGCATGCA_site328],7.93 ± 1
15,TATATATTAAAAATAGTGCAAAATAATATATATATA [GTGCAC_site9716],10.78 ± 0.021
16,TTACATACATACAAGTGTACGCATATATTAATATTA [XGTACX_site4006],8 ± 0.26
17,TTATACCTATATTTAACACACATTTGATAAAGTGCC [CACACA_site6732],7.76 ± 0.61
18,TTTATATCATTACAAGTGCATATCATCATAAATTCT [GTGCAC_site9878],8.81 ± 0.3
19,CATCATAGAGTGGAGTGTACAAATATGTCAACATAT [XGTACX_site2264],7.99 ± 0.55
20,ATATATCATATTATAGTGCATTTATAATAATATTAT,10.8 ± 0.13
21,ATAATTACATAGATTGGTACACATTTTTGATTGTAT [XGTACX_site3802],7.71 ± 0.44
22,TTTTAATATATAGAGTAACAAATTTGTCTATTAATA [CACACA_negctrl_site1495],7.5 ± 0.58
23,TATTTTAAAACAAAAATATAATTTCATAAAAATATA [CACACA_negctrl_site394],7.2 ± 0.47
